From PubChem BioAssay (Tox21)
Where “and” joins values, the source holds several entries; their conditions need not be identical. Equal values may be shown once. Records with an inconclusive call do not appear. Values without a mark were called inactive. Calls of active or inactive are those of the source. Calls come from the whole dose curve; as a rule, active = well fitted cell-killing curve with a large enough effect in the repeat runs; inconclusive = weak or mixed curves, or effect the other way; inactive = no such curve, though single readings can be large or run the other way.

Assay: qHTS assay to identify small molecule agonists of the estrogen receptor alpha (ER-alpha) signaling pathway in the presence of an antagonist - cell viability counter screen (AID 1259386);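 note: cells exposed to compounds for 22 h at 37 °C before the viability read; nearly all actives have a fitted effect of over 30% in size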
Conditions: VM7Luc4E2 viability, CellTiter-Fluor fluorescence, 22 h; series mostly up to 92.4 µM; activity change, negative = cytotoxicity: at the top concentration
Description: National Center for Advancing Translational Sciences [NCATS]
NIH Chemical Genomics Center [NCGC]
U.S. Environmental Protection Agency [EPA]
National Institutes of Environmental Health Sciences [NIEHS]
National Toxicology Program [NTP]
U.S. Food and Drug Administration [FDA]
Estrogen receptor (ER), a member of nuclear hormone receptor plays an important role in development, metabolic homeostasis and reproduction. Two subtypes of ER, ER-alpha and ER-beta, have similar expression patterns with some uniqueness in both types. Endocrine disrupting chemicals (EDCs) and their interactions with steroid hormone receptors like ER causes disruption of normal endocrine function. Therefore, it is important to understand the effect of environmental chemicals in ER signaling pathway. For identifying ER agonists, VM7Luc4E2 cell line has been used in the current assay.
VM7Luc4E2 cell line (provided by Denison MS, University of California) endogenously expresses full-length ER-alpha and is stably transfected with a plasmid containing four estrogen responsive elements (ERE) upstream of a luciferase reporter gene. This current screening for measuring luciferase reporter gene activity using VM7Luc4E2 cells against Tox21 10K library collection is a confirmation study on agonist mode screening in presence of ER-antagonist (ICI-182,780) at 10.0nM final concentration. The cytotoxicity of the compounds was tested in parallel by measuring the cell viability using CellTiter-Fluor assay system (Promega, Madison, WI) in the same wells.
Tox21 Assay Protocol Summary:
VM7Luc4E2 cells were cultured in phenol red free assay medium containing 10% charcoal stripped FBS for 5 days prior to the assay. The cells were dispensed at 4,000 cells in 4uL of assay medium per well into white wall/solid-bottom 1536-well plates (Corning Life Sciences, Corning, NY) using a Multidrop Combi (Thermo Fisher Scientific Inc., Waltham, MA) dispenser. After the assay plates were incubated at 37C and 5% CO2 for 24hr, 1uL of 10.0nM (final concentration) ICI-182,780 or assay buffer was added using two separate tips of Flying Reagent Dispenser (FRD, Aurora Discovery, San Diego, CA). Then 23nL of compounds dissolved in DMSO at 15 concentrations and positive controls or DMSO only was transferred to the assay plates by a Pintool station (Wako, San Diego, CA). The assay plates were incubated at 37C and 5% CO2 for 22hr. After 21hr incubation at 37C, 1uL/well CellTiter-Fluor reagent (Promega Corporation, Madison, WI) was added to each well using FRD and after 1hr incubation at 37C and 5% CO2, the fluorescence signal was measured on ViewLux plate reader (PerkinElmer, Shelton, CT).
% is set by controls: 0 for no effect and ±100 for the full control effect; potency is the fitted concentration of half-maximal effect.

For CN(C)c1ccc(C(=C2C=CC(=[N+](C)C)C=C2)c2ccc(N(C)C)cc2)cc1, the Potency was 8.59 µM (active) and 15.4 µM (active) and 5.96 µM (active).
With Cc1cc(-c2ccc(N=Nc3cc(S(=O)(=O)O)c4ccccc4c3N)c(C)c2)ccc1N=Nc1cc(S(=O)(=O)O)c2ccccc2c1N the Potency was 30.8 µM (active).
In the case of O=C(O)c1cc(O)c2ccccc2c1O, the Potency is reported as 27.3 µM (active).
In the case of CCN(CC)c1ccc2c(-c3ccc(S(=O)(=O)O)cc3S(=O)(=O)[O-])c3ccc(=[N+](CC)CC)cc-3oc2c1, the Potency is reported as 7.07 µM (active).
With Nc1ccc(NCCO)c([N+](=O)[O-])c1 the Potency was 30.6 µM (active).

Compared with C=CCn1c(=O)n(CC=C)c(=O)n(CC=C)c1=O, C=CC(=O)OCCOC(=O)C=C is higher in “activity change, negative = cytotoxicity” value: -5.2% for the first, 0.0955% for the second.

Compared with Clc1ccnc(Cl)n1, Clc1nnc(Cl)c2ccccc12 is higher in “activity change, negative = cytotoxicity” value: -0.538% for the first, 7.78% for the second.

Compared with S=c1nccc[nH]1, C[Si](Cl)(c1ccccc1)c1ccccc1 is lower in “activity change, negative = cytotoxicity” value: 0.22% for the first, -2.9% for the second.

Compared with CC(C)(C)C1CCC(=O)CC1, CCCC1CCC(=O)CC1 is higher in “activity change, negative = cytotoxicity” value: -1.76% for the first, 1.22% for the second.

Compared with CC/C=C\CCCCCO, OC/C=C/CO is lower in “activity change, negative = cytotoxicity” value: 2.19% for the first, 1.99% for the second.

Compared with OC12N=C(c3ccccc3)SC1Cc1cc(Cl)ccc12 (stereo not given), Cl[Si](Cl)(c1ccccc1)c1ccccc1 is higher in “activity change, negative = cytotoxicity” value: -12.9% for the first, 5.46% for the second.

Going from [Cl][Pt-2]([Cl])([Cl])[Cl] to Clc1sc(Cl)c(Cl)c1Cl, the “activity change, negative = cytotoxicity” value falls from 7.75% to -2.52%.

First: COC(=O)c1ccccc1OC
Second: CCCC(=O)OC(C)(C)Cc1ccccc1
The “activity change, negative = cytotoxicity” value of the first is lower: -5.58% for the first, -2.35% for the second.

First: O=C1OC2(c3ccc(O)cc3Oc3cc(O)ccc32)c2ccc(N=C=S)cc21
Second: COCCOc1cc2cc(C(=O)NC3CCN(C(C)C)CC3)n(CC(=O)Nc3ccc(Cl)cn3)c2cn1
The “activity change, negative = cytotoxicity” value of the first is higher: -6.55% for the first, -10.2% for the second.

First: CCc1ccc(Br)cc1
Second: CC(C)CCOC(=O)/C=C/c1ccccc1
The “activity change, negative = cytotoxicity” value of the first is higher: -0.193% for the first, -9.68% for the second.

With O[C@@H]([C@H](O)[C@H](O)CBr)[C@H](O)CBr the “activity change, negative = cytotoxicity” value was -0.103%.

Going from CCCCCCCCCCCC(=O)OCC(C)OC(=O)CCCCC(=O)O (stereo not given) to CCCCCCCCCCC[C@@H](C[C@@H]1OC(=O)[C@H]1CCCCCC)OC(=O)[C@H](CC(C)C)NC=O, the “activity change, negative = cytotoxicity” value falls from -2.08% [at 42.5 µM] to -9.3% [at 42.5 µM].

Going from OCCN1CCN(CCCN2c3ccccc3Sc3ccc(C(F)(F)F)cc32)CC1 to O=c1[nH]c2ccccc2n1CCCN1CCN(C(c2ccccc2)c2ccccc2)CC1, the “activity change, negative = cytotoxicity” value falls from -3.95% [at 42.5 µM] to -15.1% [at 42.5 µM].

First: CN(C)C(=O)COC(=O)Cc1ccc(OC(=O)c2ccc(N=C(N)N)cc2)cc1
Second: Cc1cccc(C)c1NC(=O)c1ccc(N)cc1
The “activity change, negative = cytotoxicity” value of the first is lower: -3.14% [at 42.5 µM] for the first, 3.36% [at 42.5 µM] for the second.

Going from CCCCCCCCCCCCCC[N+](C)(C)Cc1ccccc1 to CN1CCC[C@@H]1CCO[C@](C)(c1ccccc1)c1ccc(Cl)cc1, the “activity change, negative = cytotoxicity” value falls from -1.75% [at 42.5 µM] to -5.3% [at 42.5 µM].

Going from C#C[C@]1(OC(C)=O)CC[C@H]2[C@@H]3CCC4=C/C(=N/O)CC[C@@H]4[C@H]3CC[C@@]21CC to Cc1nc(-c2ccc(Cl)cc2)oc1COC(C)(C)C(=O)O, the “activity change, negative = cytotoxicity” value falls from 1.38% [at 42.5 µM] to -0.329% [at 42.5 µM].

Going from O=C(O)Cc1ccc2c(c1)C(=O)c1ccccc1CO2 to Nc1nc(N)nc(-c2cc(Cl)ccc2Cl)n1, the “activity change, negative = cytotoxicity” value falls from 0.249% [at 42.5 µM] to -2.89% [at 42.5 µM].

For CC(N=C(NC#N)Nc1ccncc1)C(C)(C)C (stereo not given), the “activity change, negative = cytotoxicity” value was 6.6% [at 42.5 µM].

In the case of C[C@H]1NCc2cc(-c3ccc4c(=O)c(C(=O)O)cn(C5CC5)c4c3OC(F)F)ccc21, the activity change, negative = cytotoxicity is reported as 1.35% [at 19 µM].
